High-throughput results (PubChem BioAssay)
Compounds with a hit are over-represented: about 17% of the library has one in this group of screens.
TDP1 block – qHTS Assay for Inhibitors of Tyrosyl-DNA Phosphodiesterase (TDP1) | Tyrosyl-DNA phosphodiesterase 1 (Homo sapiens), Q9NUW8 | recombinant TDP1, AlphaScreen DNA substrate cleavage | Potency, µM (series often up to 130 µM), inactives show at the highest dose activity change, negative = inhibition, most hits filed as inhibitors | 350,000 compounds, 0.28% hits | AID 485290, 2010; further: on the % scale 0 is the no-effect control and ±100 the full control effect; nearly all actives have a fitted effect of over 40% in size
Target sequence (Q9NUW8 whole entry, looked up): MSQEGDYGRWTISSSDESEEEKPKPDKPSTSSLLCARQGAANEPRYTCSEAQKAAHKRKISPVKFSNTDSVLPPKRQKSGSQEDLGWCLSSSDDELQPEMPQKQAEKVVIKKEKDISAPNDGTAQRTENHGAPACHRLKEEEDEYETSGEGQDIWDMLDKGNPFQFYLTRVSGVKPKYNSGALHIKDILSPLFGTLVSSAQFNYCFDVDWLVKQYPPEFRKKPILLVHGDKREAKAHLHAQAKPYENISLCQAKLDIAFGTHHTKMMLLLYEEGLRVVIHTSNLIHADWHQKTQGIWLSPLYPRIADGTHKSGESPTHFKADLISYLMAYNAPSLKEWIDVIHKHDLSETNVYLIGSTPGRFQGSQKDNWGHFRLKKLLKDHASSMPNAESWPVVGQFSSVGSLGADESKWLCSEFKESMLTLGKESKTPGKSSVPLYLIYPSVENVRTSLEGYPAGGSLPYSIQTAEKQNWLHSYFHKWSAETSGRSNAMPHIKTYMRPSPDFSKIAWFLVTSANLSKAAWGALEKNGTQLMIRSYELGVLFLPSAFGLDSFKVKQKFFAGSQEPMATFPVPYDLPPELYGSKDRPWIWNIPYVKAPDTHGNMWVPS
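Steps: enzyme plus compound, 15 min RT; add biotin/phosphotyrosine-FITC oligonucleotide (15 nM final), react 5 min; add donor/acceptor beads (10 ug/ml final), 10 min; read AlphaScreen. Tdp1 at 1 nM final.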
TDP1 cell noCPT – qHTS for Inhibitors of human tyrosyl-DNA phosphodiesterase 1 (TDP1): qHTS in cells in absence of CPT; Potency, µM (titrated, usually from 46.2 µM), for inactives: at the highest dose activity change, negative = growth inhibition, hits mostly inhibitors; 420,000 compounds, 15% hits; DT40 Tdp1-/- hTDP1 cells, no CPT, ATP luminescence, 48 h; AID 686978, 2013; further: on the % scale 0 is the no-effect control and ±100 the full control effect; nearly all actives have a fitted effect of over 55% in size
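DT40 Tdp1-/-;hTDP1 cells, no CPT (DMSO vehicle only), 400 cells/well; compounds pin-transferred; ≥48 hr, 37 °C; CellTiter-Glo 30 min RT dark, luminescence read.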
ClpP mod – qHTS Assay for Activators of ClpP | purified B. subtilis ClpP, FRET peptide cleavage, 20 min | Potency, µM (titrated, usually from 57.5 µM), inactives show top-dose activity change, negative = active | 340,000 compounds, 1.9% hits; active means well fitted falling curve with a large enough effect; inconclusive means small, poorly fitted or top-dose-only effect; inactive means no such curve, though single readings can be large or run the other way; further: the source files actives as falling curves though it sought activators and does not explain the sign; nearly all actives have a fitted effect of over 65% in size
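Buffer: 100 mM Tris/HCl pH8, 100 mM KCl, 0.05% low protease BSA, 2.5% glycerol, 0.01% Tween-20. ClpP 10 microg/mL final; 20 min RT; delta FRET normalized to ADEP and DMSO controls.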
TDP1 cell CPT – qHTS for Inhibitors of human tyrosyl-DNA phosphodiesterase 1 (TDP1): qHTS in cells in presence of CPT | chicken DT40 Tdp1-/-;hTDP1 cells + 20 nM CPT, ATP luminescence, 48 h | Potency, µM (series often up to 46.2 µM), for the others: top-dose activity change, negative = growth inhibition, usual class: inhibitors | 420,000 compounds, 12% hits | AID 686979, 2013; further: on the % scale 0 is the no-effect control and ±100 the full control effect; nearly all actives have a fitted effect of over 55% in size
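Chicken DT40 Tdp1-/- cells stably complemented with human TDP1 were seeded at 400 cells/well in medium containing 20 nM camptothecin, exposed to pin-transferred compounds, and grown at 37 °C for at least 48 hr. Viability was read as ATP luminescence.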
Active calls of the source: *; [ ] = remark or other dose. Unless noted, the call rests on the fitted dose curve; in most records, active means well fitted curve in the direction sought with a large enough effect; inconclusive means small, poorly fitted or top-dose-only effect, or another doubt; inactive means no such curve, though single readings can be large; an effect the other way counts as inactive or inconclusive. Potency means the concentration at half of the fitted maximal effect.

For COc1ccccc1C1CN(Cc2cnn(C)c2C)Cc2ccccc2O1 (configuration not stated) the results were TDP1 cell noCPT -21.0% and TDP1 cell CPT -1.5%[9.04 µM].
Screening CC1(C)Cc2ccccc2C2CC(O)C(=O)N21 (configuration not stated) returned TDP1 block 6.0%, TDP1 cell noCPT inconclusive, ClpP mod -0.2% and TDP1 cell CPT 14.6µM*.
COc1ccc(Nc2ncnc3c2nc2n3CCCC2)cc1Cl was read as TDP1 block 6.2%, TDP1 cell noCPT inconclusive, ClpP mod -2.9% and TDP1 cell CPT inconclusive.
`CCOc1ccc(Nc2nnc(SCc3nc4ccccc4c(=O)[nH]3)s2)cc1` gave TDP1 cell noCPT 18.4µM*, ClpP mod 2.2% and TDP1 cell CPT 18.4µM*.
Screening CCC(=O)N1CCCc2cc(S(=O)(=O)N3CCC(C(=O)Nc4ccccc4CC)CC3)ccc21 returned TDP1 block 4.4%, TDP1 cell noCPT inconclusive, ClpP mod -3.2% and TDP1 cell CPT 25.9µM*.
For Cc1cc(Cl)cc(C)c1OCCOCCNCc1ccccc1 the results were TDP1 cell noCPT inconclusive, ClpP mod 0.7% and TDP1 cell CPT 23.1µM*.
For CCn1c(-c2ccccc2F)nc2cc(NC(C)=O)cc(C(=O)N(C)Cc3ccc4nccnc4c3)c21 the results were TDP1 cell noCPT -19.8% and TDP1 cell CPT inconclusive.
`COC(=O)c1ccc2c(c1)N(CC(=O)Nc1cccc(Cl)c1C)C(=O)c1ccccc1S2` gave TDP1 block -1.8% and ClpP mod -3.5%.
CCC(=O)/C=C1/Sc2ccc(OC)cc2N1CC was read as TDP1 block -1.0%, TDP1 cell noCPT inconclusive, ClpP mod -3.4% and TDP1 cell CPT 10.3µM*.
`COc1ccc2[nH]cc(CCNc3ncncc3-c3ccccc3Cl)c2c1` gave TDP1 cell noCPT inconclusive and TDP1 cell CPT 23.1µM*.
`CC1=C(C(N)=O)C(c2cccc(C)c2)n2nc(-c3ccc(Cl)cc3)nc2N1` (configuration not stated) gave TDP1 block 11.6%, TDP1 cell noCPT inconclusive, ClpP mod -7.3% and TDP1 cell CPT 20.6µM*.
For O=C(COC(=O)c1ccccc1O)Nc1ccc(N2CCOCC2)cc1 the results were TDP1 block 0.4%, TDP1 cell noCPT 3.4%, ClpP mod 14.8% and TDP1 cell CPT -9.5%.
CCC(Sc1nc2ccccc2c2nc(CCn3cncc3C)nn12)C(=O)Nc1cccc(OC)c1 (configuration not stated) was read as TDP1 block 12.2%, TDP1 cell noCPT inconclusive, ClpP mod -2.1% and TDP1 cell CPT inconclusive.
COc1ccc(OC)c(-c2csc(-c3c(N)c(C(=O)c4ccc(Cl)cc4)n4ccccc34)n2)c1 was read as TDP1 block -7.6%, TDP1 cell noCPT -12.7%, ClpP mod -1.0% and TDP1 cell CPT 7.3%.
`CC(=O)c1ccccc1NC(=O)c1cc(S(=O)(=O)N2CCOCC2)ccc1N1CCCC1` gave TDP1 block 2.1%, TDP1 cell noCPT 20.6µM*, ClpP mod 1.2% and TDP1 cell CPT inconclusive.
For CCc1ccc(N2CCN(C(=O)c3ccc(OC)c(OC)c3)CC2)cc1 the results were TDP1 block 6.5%, TDP1 cell noCPT 13µM*, ClpP mod 1.2% and TDP1 cell CPT inconclusive.
COc1ccccc1-n1c(O)c(C=NCc2ccccn2)c2ccccc2c1=O was read as TDP1 block 5.1%, TDP1 cell noCPT -22.5%, ClpP mod -4.7% and TDP1 cell CPT inconclusive.
